Assay results published in the supplement of paper PMC6555819.

What follows are sequences tested on VDR:RXRa (NR concentration 270 nM, RXRa partner concentration 90 nM) (assay: PBM binding z-score (relative to random genomic background probes); higher = stronger binding; sequences stand for … in GC…GCGATTGACAGCGTAGAATGAAGG).
Protocol: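 Protein-binding microarray (Agilent 4x180K custom design, double-stranded 60-nt probes: 5' GC cap, 34-nt variable region, 24-nt constant primer region; full probe sequence given). Purified or IVT nuclear receptor:RXRα heterodimers (3:1 NR:RXRα, mostly 270:90 nM) or homodimers were incubated for 1 h in PBS with 2% milk and no ligand, then detected with Alexa488 antibodies. Fluorescence from o1-orientation probes (~5 replicates averaged) was converted to z-scores against 500 random hg19 background probes. Variable regions are seed direct-repeat (DR0–DR5) sites, all their single-nucleotide variants and half-site ablations.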

Row | Sequence | PBM binding z-score
1 | TCGAGTTGGTTAGGGGCATTCAGAATGGCGTCGA | 1.84
2 | ATATCTAGGTAAAGATAGTTCAGTGAATGCAAAT | 0.986
3 | ACAGACAGGTGAGGAAGGTAACTCAGGCTATCAT | 0.159
4 | ACTAGCAGGGCAAGTTTGGGTCACTCAAACAAAG | 1.32
5 | ACTAGCAGGCCAAGGGTAACTCAAGATTAGTCCG | -0.166
6 | AGAATGAGGTTATTACGATCAGGGAATTGCGGTC | 1.99
7 | GCTAGCAGGCCATTTGGGTCACTTAATGACGGGC | 0.902
8 | CGTCAAATTTCAACTAAGGTAACGTAAAGCACGC | 0.709
9 | CCTACTGGGCCAAAGGTCATTAATTCCAATGCTC | 4.22
10 | GCATATAGGTAATACAAGGCGAAAGTCCGATTGT | -0.126
11 | TCTATTAGTTGAAGGGCGACCGACGAGTCCGTTT | 0.925
12 | ATCTCTAGGTAAAAGTTCAATGAATCCCGAGGAT | 2.25
13 | CCTACTGGCCCATCAGGTCATTGATATCAACGTT | 1.78
14 | ATCTCTAGGTAGAAGTTCAGTGAATCCCGAGGAT | 0.473
15 | CCTACTGCGCCATTCAGAGGTCATTGATCATATG | 3.85
16 | TCTCCGAGGACACGAAAGGTCAGAGCTCGACATC | 3.72
17 | TCTAGTTGGTTAAAGGTCACACACTCGAAATGCG | 4.86
18 | GCGACTGGGGCAAGGCAGGTTACCATAAGGTTGG | -0.166
19 | AGAATGACGTTAAGATCAGGGAAACAGAATACAT | -0.215
20 | CAGCCTAGGTCAGGCCCAGTATAGGAGGAACGTT | -0.208

Row | Sequence | PBM binding z-score
21 | TCATATAGGTAAACGGGTGAAAGTCCGTAAGTTA | 1.16
22 | AGAATGAGGGCACGCTGAGTTGATAGCAGAGTAG | 2.35
23 | TAGCCTAGGTCATGGGCCAGTATACCACGCGAAC | 1.97
24 | TAGCCTACGTCATTGGGCCAGTATAGTACGCATC | -0.617
25 | ACTCGGAGGACAAAGGTCCGAGCTACGCCAGTGA | -0.323
26 | TCTTGTAGATAAAGCAGGTTAAGAAAGCCTGAGT | 0.751
27 | TAGCCCAGGTCAGATCGGGCCAGTATACGCTATA | 0.983
28 | GCTGCTAGGTCAGCTTGGTCAGCTAACGGGTACG | 0.54
29 | GCTGCTCGGTCAGGTTGGTCAGCTAACGGGTACG | -0.457
30 | CGAACTAGGTCATTGACAGGACAGCGAATAGTAA | 2.05
31 | AGAATGAGGTTATACGTAGATGAGGGAAGAAAGT | 1.53
32 | ATCGACAGGTCGTGAGGTGAGTATACAGAAAGGC | 1.12
33 | GTACCAAGGTGAATAGGTCGTTTATGAGTAGGCG | 1.07
34 | TCTTGTAGATCAATAGAGGTTAAGGAAGTGCGCT | 1.77
35 | AGTCAAAATTCAGGACGAGGTAACGTAAAGCACG | -0.107
36 | CTACCACGGTGAACAAGGTCGTTGATTACTATTC | 3.47
37 | CCTAACAGGCCAGGGTCACTCAAGCATTTCGCTT | 2.86
38 | ACTATTAGTTGAGACGAGGGCAACGGATAGGTTG | 0.66
39 | GGAACGAGGGCATTCGAGTCGATAGCATGGCGAT | 1.99
40 | ATAATGAGGTTACCAAAGATCAGGGAAACGCTTG | 1.81
